Screens from PubChem BioAssay.
Rows were chosen to be rich in hits. Some 4.3% of all compounds tested hit in one or more screens of this group.
MITF act – increases MITF-driven TRPM1 promoter luciferase signal; 300,000 tested, 0.75% active; activation, % at 12.5 µM; SK-MEL-5 TRPM1-promoter luciferase, 24 h; % of positive control, neutral wells = 0; AID 588334;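 active = mean activation of at least 80% with every replicate also reaching 80%; inconclusive = mean reaches 80% but some replicate falls short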;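 note: 0% = neutral control wells and 100% = parthenolide positive control wells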
esBAF inh – inhibitors of esBAF chromatin remodeling in mouse ES cells; reporter increase, % at 12.5 µM; Bmi1-luciferase knock-in reporter, 24 h; 100% = twice the neutral-well signal; 350,000 tested, 2% active; in the data active = activation above about 40%; inconclusive = no clear call, values can overlap the other calls;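 note: 0% = median of the plate's neutral control wells and 100% = double that signal; a rise in the Bmi1 reporter signal indicates esBAF inhibition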
Wnt bcat act – activates Wnt/beta-catenin signaling in a reporter cell assay. activator, plate reader. activation, % at 9.35 µM. 300,000 tested, 1.2% active. AID 743398; in the data active = activation above about 30%, passing the limit was not always enough; inconclusive = no clear call, values can overlap the other calls;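 note: 0% = neutral control wells and 100% = positive control wells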
SMARCA2 activ – increases SMARCA2 function in MMTV reporter cells; AID 652017; MG213 cells, MMTV-luciferase reporter, dexamethasone, overnight; activation, % at 9.1 µM; 370,000 tested, 1% active; in the data active = activation above about 7.8%;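 note: 0% = vehicle wells and 100% = reference activator wells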
HSF1 inhib – HSF1 inhibition | NIH3T3-HGL HSE-luciferase, MG132-induced, luminescence 8 h; hits give low values | activity change, negative = inhibition, % at 7.5 µM (by protocol) | 300,000 tested, 0.77% active | AID 2098;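 active = more than half of replicate wells show activity change below -50%, luminescence cut by over half; inconclusive = some wells, but at most half, below -50%; inactive = no replicate well below -50%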;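 note: luciferase reports HSF-1 transcriptional activity via heat shock element; 0% = median of DMSO wells and -100% = zero luminescence signal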
HSF-1 act – increases HSF-1 driven luciferase reporter signal. AID 504408. 300,000 tested, 1.7% active. activation, % at 9 µM. NIH3T3-HGL HSF-1 luciferase reporter, MG132, 8 h; 100% = twice DMSO control signal;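 active = mean replicate activation of at least 50% with a set share of replicates each reaching 50%; inconclusive = only one of those two conditions met; inactive = mean below 50% and too few replicates reaching it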;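 note: 0% = median of the neutral control wells and 100% = twice that signal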
An asterisk follows results filed as active; u = inconclusive; x = no result given.

SMILES	MITF act	esBAF inh	Wnt bcat act	SMARCA2 activ	HSF1 inhib	HSF-1 act
C=CCNc1nc(C(=O)OCC(=O)c2ccccc2)cs1	69	55*	19	4	12	38
COc1ccccc1NC(=O)N(Cc1ccco1)Cc1cc2cc(C)cc(C)c2[nH]c1=O	-6	5	x	1	9	15
CO[C@H]1CN(C)C(=O)c2ccc(NS(=O)(=O)c3ccccc3)cc2OC[C@H](C)NC[C@H]1C	x	1	x	x	x	x
CCOC(=O)c1ccc(Nc2cnc3ccccc3n2)cc1	u	x	34*	1	32	56*
CN(CCc1ccccc1)C(=O)c1cc(COc2ccc(F)cc2Cl)on1	60	43*	11	7	6	11
CNC[C@H]1Oc2ccc(NC(=O)NC(C)C)cc2CC(=O)N([C@H](C)CO)C[C@@H]1C	x	-6	x	x	x	x
Cc1ccc(NC(=O)c2ccccc2OCC(=O)c2ccccc2)cc1	x	17	x	-3	17	29
NC(=O)c1c(NC(=O)c2ccco2)sc2c1CCC2	62	103*	x	3	25	40
C[C@H](CO)N1C[C@H](C)[C@@H](CN(C)Cc2ccc(-c3ccccc3)cc2)Oc2ccc(NS(=O)(=O)c3ccc(F)cc3)cc2CC1=O	x	1	x	x	x	x
Cc1ccc(/C(N)=N/OC(=O)Cc2ccccc2)cc1	68	x	-3	5	26	21
CCNC(=O)Nc1ccc2c(c1)C(=O)N(C)[C@H]1CC[C@H](CC(=O)NCCN3CCCC3)O[C@@H]1CO2	x	-2	x	x	x	x
Cc1ccc(CNC(=O)CSc2c3c(nc4cc(Cl)ccc24)CCCC3)o1	x	4	0	0	44	65*
O=C(Nc1cccnc1)c1scc2c1OCCO2	-9	-9	-6	-2	-3	-11
COc1cc(/C=N/N2CCOCC2)ccc1OCc1ccc(Cl)cc1	96*	x	11	1	34	80*
c1ccc(NCCc2ccccn2)cc1	49	46*	17	-2	x	x
C[C@@H]1CN([C@@H](C)CO)C(=O)c2cc(NC(=O)CCN3CCOCC3)ccc2O[C@@H]1CN(C)Cc1ccc(C(=O)O)cc1	x	-8	x	x	x	x
COc1cccc(-c2nc3ccccc3s2)c1	10	x	x	5	20	21
CN(C)C(=S)Nc1nc2ccccc2s1	25	x	18	5	45	83*
COc1ccc(-c2ccc(SCc3ccccn3)nn2)cc1OC	9	2	-1	0	-4	7
COc1ccccc1-c1noc(-c2ccco2)n1	90*	21	-2	4	15	33
COC(=O)c1ccc(NC(=O)Nc2ccccc2F)cc1	25	20	-3	1	35	70*
COc1cccc(Nc2ncnc3sccc23)c1	72	59*	9	-1	24	u
CC(C)CN(C[C@@H]1[C@@H](c2ccccc2)[C@H](CO)N1C(=O)C1CCC1)C(=O)C1CC1	x	0	x	x	x	x
COC(=O)C(NC(=O)CNS(=O)(=O)c1ccc(Br)cc1)c1ccccc1 (centres undefined)	6	x	-1	3	19	54*
O=C(Cc1cccs1)N/N=C/C=C\c1ccco1	4	x	u	6	64	92*
SMILES	MITF act	esBAF inh	Wnt bcat act	SMARCA2 activ	HSF1 inhib	HSF-1 act
O=C(C[C@H]1C[C@@H]2c3cc(NS(=O)(=O)c4ccc(F)cc4)ccc3O[C@@H]2[C@H](CO)O1)NCc1cc(F)ccc1F	x	5	x	x	x	x
CSc1ccccc1C(=O)Nc1ccc(C)cc1C	14	x	2	0	-9	14
Cc1cccc(N=O)n1	x	x	-2	-1	x	x
c1ccc(CNc2ncnc3c2ncn3C2CCCCO2)cc1 (centres undefined)	68	46*	19	3	20	40
O=C(O)c1cccnc1Oc1ccccc1	13	x	x	-1	-5	3
Oc1c(C=Nc2ccccc2)sc2ccccc12	17	x	-1	3	11	20
COc1ccc2cc3c(N)nn(C(=O)c4ccc(Cl)c([N+](=O)[O-])c4)c3nc2c1	-4	x	-4	-2	-31	-25
Cc1cccc(NC(=O)CSc2cc(C)c(C#N)c3nc4ccccc4n23)c1	-18	-1	-3	-2	268	417*
COCc1cn(CC[C@H]2CC[C@H](NC(=O)Nc3ccc(F)cc3)[C@@H](CO)O2)nn1	x	-1	x	x	x	x
CCOC(=O)[C@]12CCCC3=C1N(CCC3)C(=O)[C@@H](CC(=O)NCc1ccccc1)C2	x	x	x	0	x	x
Cc1c(Cl)cccc1NC(=O)CSc1sc2c(O)cc(=O)[nH]c2c1C#N	-12	3	-1	-2	2	22
C[C@H](NC(=O)c1ccc(Cl)cc1)C(=O)NCCc1ccc(S(N)(=O)=O)cc1	-18	-2	-2	-1	-4	1
CC/C(=C(\c1ccccc1)c1ccc(OCCN(C)C)cc1)c1ccccc1	-18	-3	-1	-3	-2	-3
COc1cc2nc(NC(=O)c3ccc(Cl)cc3)sc(=O)c2cc1OC	-25	-10	-3	-3	8	57*
C[C@@H]1CN([C@H](C)CO)C(=O)c2cc(NC(=O)c3ccccc3)ccc2O[C@@H](C)CCCCO[C@H]1CN(C)Cc1ccncc1	x	-3	x	x	x	x
Cc1cccc(C(=O)Oc2ccc(/C=N/NC(=O)c3ccc(O)cc3)cc2)c1	-12	-1	0	-1	2	5
Cc1cc(C)cc(OCC(O)CN2C(=O)NC(C)(C)C2=O)c1 (centres undefined)	1	-8	-2	1	36	64*
O=C(Cc1ccccc1[N+](=O)[O-])NCc1ccc(Cl)cc1Cl	94*	x	17	2	39	81*
COC(=O)c1[nH]c2ccc(Cl)cc2c1NC(=O)C1CC1	13	9	1	0	2	-9
O=C(OC1CCN(c2ncc(C(F)(F)F)cc2Cl)CC1)c1ccc(Cl)cc1	-4	-3	-4	1	-6	-7
CCCNC(=O)Nc1ccc2c(c1)C(=O)N(C)[C@@H]1CC[C@@H](CC(=O)O)O[C@H]1CO2	x	1	x	x	x	x
O=C(Nc1ccccc1)C1=C(O)CC(c2ccoc2)CC1=Nc1ccccc1 (centres undefined)	7	x	x	-1	68	86*
CN(C)C(=O)C[C@@H]1CC[C@H]2[C@@H](COC[C@@H](O)CN2S(=O)(=O)c2ccccc2)O1	x	3	x	x	x	x
COC(=O)c1c(NC(=O)CCC(=O)O)sc(Cc2ccccc2)c1C	0	x	7	-1	0	-2
CN(C)c1ccc(NC(=O)N2CCOCC2)cc1	23	55*	8	-1	-1	-23
C(=N\Nc1nc2ccccc2[nH]1)/c1ccccn1	-82	x	21	1	0	-2
